Compounds with a hit are over-represented: about 8.1% of the library has one in this group of screens.
MCF10A rereplic = inducers of DNA re-replication in MCF 10A breast cells | MCF 10A DNA re-replication, Hoechst nuclear intensity, 48 h | Potency, µM (top dose mostly 46.1 µM), for the others: at the top dose activity, positive = re-replication, usual class: activators | 2.9% of 350,000 active; further: % of control where 0% means no effect; nearly all actives have a fitted effect of over 50% in size
KB-3-1 tox = KB-3-1 parental cell cytotoxicity | KB-3-1 viability, CellTiter-Glo ATP luminescence, 72 h | Potency, µM (series often up to 46.1 µM), usual class: cytotoxic | 1.4% of 400,000 active | AID 1347075; further: on the % scale 0 is the no-effect control and ±100 the full control effect; nearly all actives have a fitted effect of over 60% in size
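Cytotoxicity in the drug-sensitive parental line KB-3-1 was scored as loss of CellTiter-Glo luminescence following 72 h incubation with compound. Values come from curve fitting of normalized concentration-response data.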
SW480 rereplic = DNA re-replication induction in SW480 cells | AID 624297 | 1.8% of 340,000 active | Potency, µM (series often up to 46.1 µM), without a hit: at the top dose re-replication activation, usual class: activators | SW480 DNA re-replication, Hoechst DNA content imaging, 48 h; further: % of control where 0% means no effect; nearly all actives have a fitted effect of over 55% in size
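250 cells/well; 23 nL cpd via pin tool; 48 hr, 37 C, 5% CO2; Hoechst 40 min; imager read of total nuclear intensity, ex 405/em 500-530 nm.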
KB-V1 MDR tox = KB-V1 MDR subline cytotoxicity; KB-V1 MDR cells viability, CellTiter-Glo, 72 h; Potency, µM (series often up to 46.1 µM), hits mostly cytotoxic; 3.4% of 400,000 active; further: on the % scale 0 is the no-effect control and ±100 the full control effect; nearly all actives have a fitted effect of over 60% in size
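Drug-selected KB-V1 cells, grown in DMEM lacking phenol red with 10% FBS, receive compound titrations; after three days at 37 degrees C, surviving cell ATP is quantified by CellTiter-Glo luminescence and responses normalized and curve-fitted.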
ELG1 repair inh = inhibitors of ELG1-dependent DNA repair in HEK293T cells. AID 504467. HEK293T ELG1-luciferase reporter, luminescence, 16 h; DNA damage induced by 5-fluorouridine. 2.3% of 330,000 active. Potency, µM (titrated, usually from 46.1 µM), without a hit: top-dose activity change, negative = inhibition, actives largely listed as inhibitors; further: on the % scale 0 is the no-effect control and ±100 the full control effect; nearly all actives have a fitted effect of over 55% in size
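Step one: seed 2,000 cells per well. Step two: pin-transfer compound or DMSO alongside 5-fluorouridine. Step three: incubate 16 hr, 37 °C, 5% CO2. Step four: add ONE-Glo, wait 30 min, read luminescence.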
Starred values were filed as active, the others as inactive; ! = a repeat was not active; [ ] = another dose, or the depositor's remark. The call rests on the fitted dose curve; in most records, active means well fitted curve in the direction sought with a large enough effect; inconclusive means small, poorly fitted or top-dose-only effect, or another doubt; inactive means no such curve, though single readings can be large; an effect the other way counts as inactive or inconclusive. Potency means the concentration at half of the fitted maximal effect.

What do the screens show for `CCCCOCCCn1c(N)c(C(=O)OC(C)COC)c2nc3ccccc3nc21` (configuration not stated)?
MCF10A rereplic: 1%; KB-3-1 tox: inactive; SW480 rereplic: 0%; KB-V1 MDR tox: inactive; ELG1 repair inh: inconclusive

How did CN(C)c1c([N+](=O)[O-])cc(N2C(=O)C=CC2=O)cc1[N+](=O)[O-] do in these assays?
MCF10A rereplic: 13µM*; KB-3-1 tox: inconclusive; SW480 rereplic: 16µM*; KB-V1 MDR tox: inactive

What do the screens show for `O=C(Nc1ccc2c(c1)OCCO2)c1cccn(Cc2cccc(F)c2)c1=O`?
KB-3-1 tox: inactive; KB-V1 MDR tox: inactive

What do the screens show for `CC1=CC(=C2C(=O)NC(=S)NC2=O)C=C(C(F)(F)F)N1Cc1ccccc1`?
MCF10A rereplic: 3.3µM*; KB-3-1 tox: 2.6µM*; SW480 rereplic: 3.7µM*; KB-V1 MDR tox: 12µM*; ELG1 repair inh: inconclusive

Results for Cc1c(P(=S)(c2ccccc2)c2ccccc2)[n+]2ccccc2n1C ?
MCF10A rereplic: 0.73µM*; KB-3-1 tox: 2.6µM*!; SW480 rereplic: -18%; KB-V1 MDR tox: inconclusive; ELG1 repair inh: inconclusive

What do the screens show for `COC(=O)[C@@H]1[C@@H](C(=O)OC)C2(c3ccccc3-c3ccccc32)N(c2ccc(Cl)cc2)N1C#N`?
MCF10A rereplic: 7.1µM*; KB-3-1 tox: inconclusive; SW480 rereplic: 9.2µM*; KB-V1 MDR tox: inconclusive; ELG1 repair inh: inconclusive

Results for N#Cc1cc2c(nc1SCC(=O)Nc1cc(Cl)cc(Cl)c1)C1CCN2CC1 ?
MCF10A rereplic: 2.3µM*; KB-3-1 tox: inactive; SW480 rereplic: 24%; KB-V1 MDR tox: 4.6µM*; ELG1 repair inh: 7%

How did CCCC12CN3CC(CCC)(CN(C1)C3c1ccccn1)C2=O (configuration not stated) do in these assays?
MCF10A rereplic: 10%; KB-3-1 tox: inactive; SW480 rereplic: -8%; KB-V1 MDR tox: 2.6µM*!; ELG1 repair inh: -1%

Results for COc1ccc(C2=NCC(=O)N(CC(=O)NCc3ccco3)c3sc4c(c32)CCCC4)cc1 ?
MCF10A rereplic: -1%; KB-3-1 tox: inactive; SW480 rereplic: 1%; KB-V1 MDR tox: inactive; ELG1 repair inh: -15%

What do the screens show for `CCc1ccc(CN2CCN(Cc3ccc(SC)cc3)CC2)cc1`?
MCF10A rereplic: 30%; KB-3-1 tox: inactive; SW480 rereplic: 12%; KB-V1 MDR tox: inconclusive; ELG1 repair inh: 5.8µM*

How did Nc1ccc2ccc3cccc[n+]3c2c1 do in these assays?
MCF10A rereplic: 1%; KB-3-1 tox: inconclusive; SW480 rereplic: 2.9µM*; KB-V1 MDR tox: inactive; ELG1 repair inh: -7%

What do the screens show for `COc1cc2c(cc1O)[C@@H]1Cc3ccc(OC)c(O)c3CN1CC2`?
MCF10A rereplic: inconclusive; KB-3-1 tox: 5.8µM*; SW480 rereplic: inconclusive; KB-V1 MDR tox: 7.3µM*; ELG1 repair inh: inconclusive

What do the screens show for `COC(=O)C1=C(c2ccccc2OCc2ccccc2)C[C@@H]2CC[C@H]1N2C(=O)NCc1ccc(C(F)(F)F)cc1`?
MCF10A rereplic: 11%; KB-3-1 tox: inconclusive; SW480 rereplic: 12%; KB-V1 MDR tox: inactive; ELG1 repair inh: -28%

How did COc1cc([C@@H]2c3cc4c(c(O)c3C[C@H]3COC(=O)[C@@H]32)OCO4)cc(OC)c1OC do in these assays?
KB-3-1 tox: 0.52µM*; KB-V1 MDR tox: 4.1µM*

Results for COc1cccc(NP(=O)(Oc2ccccc2Cl)Oc2ccccc2Cl)c1 ?
MCF10A rereplic: inconclusive; KB-3-1 tox: inactive; SW480 rereplic: 4%; KB-V1 MDR tox: inconclusive; ELG1 repair inh: inconclusive

Results for COc1ccc2c(c1)C(NC(C)=O)CCc1cc(OC)c(OC)c(OC)c1-2 (configuration not stated) ?
MCF10A rereplic: inconclusive; KB-3-1 tox: 0.15µM*; SW480 rereplic: 0.058µM*; KB-V1 MDR tox: 0.37µM*

What do the screens show for `O=C(c1ccccc1)C(Cc1ccccc1)N1CCOCC1` (configuration not stated)?
MCF10A rereplic: 6%; KB-3-1 tox: inactive; SW480 rereplic: -2%; KB-V1 MDR tox: 18µM*

Results for CSc1ccccc1NC(=O)CN(C)CC(=O)c1[nH]c(C)c(C(C)=O)c1C ?
MCF10A rereplic: inconclusive; KB-3-1 tox: inactive; SW480 rereplic: 15%; KB-V1 MDR tox: inconclusive; ELG1 repair inh: 16µM*

How did O=C(Nc1ccc(Br)cc1C(=O)c1ccccc1)c1ccccc1 do in these assays?
KB-3-1 tox: inactive; KB-V1 MDR tox: inactive

Results for O=[N+]([O-])c1ccc(Cl)c([N+](=O)[O-])c1 ?
MCF10A rereplic: inconclusive; KB-3-1 tox: inconclusive; SW480 rereplic: inconclusive; KB-V1 MDR tox: 16µM*; ELG1 repair inh: inconclusive

What do the screens show for `Cc1noc(C)c1C(=O)N1CCC2(CC1)Oc1ccc(F)cc1C(=O)C21CC(c2ccc(Cl)cc2)=NO1` (configuration not stated)?
MCF10A rereplic: 4%; KB-3-1 tox: inactive; SW480 rereplic: inconclusive; KB-V1 MDR tox: inactive; ELG1 repair inh: -16%

Results for O=C1/C(=C/c2ccccc2)C[C@@]2(O)[C@H]3Cc4ccc(O)c5c4[C@@]2(CCN3CC2CC2)C1O5 (some centres not stated) ?
MCF10A rereplic: 4.6µM*; KB-3-1 tox: inconclusive; SW480 rereplic: inconclusive; KB-V1 MDR tox: 7.3µM*; ELG1 repair inh: 18µM*

How did CCCCCCOc1ccc(CN2CCN(CCO)CC2)cc1 do in these assays?
MCF10A rereplic: inconclusive; KB-3-1 tox: inconclusive; SW480 rereplic: inconclusive; KB-V1 MDR tox: inactive; ELG1 repair inh: inconclusive

How did O=C(CN1CC=C(c2ccccc2)CC1)NC(=O)NC1CCCCC1 do in these assays?
MCF10A rereplic: 21µM*; KB-3-1 tox: inactive; SW480 rereplic: -22%[1.84 µM]; KB-V1 MDR tox: inactive; ELG1 repair inh: 3%

How did Fc1ccc(-c2nc3c(-c4ccc(F)cc4)cnn3cc2CCN2CCOCC2)cc1 do in these assays?
MCF10A rereplic: 1%; KB-3-1 tox: inactive; SW480 rereplic: -1%; KB-V1 MDR tox: inconclusive; ELG1 repair inh: inconclusive

What do the screens show for `O=C1CC(=O)N(c2ccccc2)C(=O)N1`?
MCF10A rereplic: 1%; KB-3-1 tox: inactive; SW480 rereplic: -3%; KB-V1 MDR tox: inconclusive

How did O=C(/C=C/c1ccc(F)cc1)NNC(=O)CCN1CCN(Cc2ccccc2)CC1 do in these assays?
MCF10A rereplic: 10µM*; KB-3-1 tox: inconclusive; SW480 rereplic: inconclusive; KB-V1 MDR tox: inactive; ELG1 repair inh: 6%
